# PubChem BioAssay AID1259374 (The Scripps Research Institute Molecular Screening Center, 2018)
# The campaign covered roughly 650,000 compounds. About 5,900 (0.91%) were called active. No stated cut-off is given here; in the data, active means inhibition above about 50%; inactive means the rest. Many of the other results were omitted from the sample, so actives are more common in it than they were.
# Target: Microphthalmia-associated transcription factor (Homo sapiens) (UniProt O75030)
# Test: MITF inhibitors, primary screen, biochemical, AlphaScreen, human (AID 1259374);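 further: 0% = vehicle wells with protein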
# Settings: AlphaScreen MITF homodimerization, bead proximity signal; at 2.6 µM; stronger effect = higher value
# Microphthalmia-associated transcription factor (Homo sapiens), sequence (O75030 whole entry, looked up): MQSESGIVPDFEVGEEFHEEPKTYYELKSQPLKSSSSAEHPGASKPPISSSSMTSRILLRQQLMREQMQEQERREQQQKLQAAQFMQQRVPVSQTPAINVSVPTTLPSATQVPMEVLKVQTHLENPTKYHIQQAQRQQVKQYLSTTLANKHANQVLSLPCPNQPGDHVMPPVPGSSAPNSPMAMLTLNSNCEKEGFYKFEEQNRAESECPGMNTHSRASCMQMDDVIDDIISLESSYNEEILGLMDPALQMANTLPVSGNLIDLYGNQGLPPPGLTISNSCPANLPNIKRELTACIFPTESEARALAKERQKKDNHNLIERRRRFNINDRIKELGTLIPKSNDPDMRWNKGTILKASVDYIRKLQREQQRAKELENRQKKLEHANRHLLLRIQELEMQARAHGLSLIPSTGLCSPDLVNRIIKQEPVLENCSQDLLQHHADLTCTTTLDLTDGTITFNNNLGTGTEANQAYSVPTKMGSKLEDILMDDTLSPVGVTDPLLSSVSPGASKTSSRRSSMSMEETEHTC
row,Structure (SMILES),inhibition
1,c1cc2c(cc1NC1=NCCCS1)OCCO2,2.15% (inactive)
2,COc1ccccc1CN1CCN(c2ccc(F)cc2)CC1,19.3% (inactive)
3,CCn1c(=O)n(CC2CS2)c2ccccc21 (stereo not drawn),-0.54% (inactive)
4,CCOC(=O)C1C2NC(=S)N(CC)C1(C)Oc1ccc(Cl)cc12 (stereo not drawn),65.6% (active)
5,CCn1c(C(=O)O)c(CC(=O)N2CCN(Cc3ccccc3)CC2)c2ccccc21,3.77% (inactive)
6,COc1ccc(CN2CCN(c3ccccc3F)CC2)c(O)c1,21.3% (inactive)
7,O=[N+]([O-])c1ccc(N2CCc3ccccc3C2)c2ccncc12,5.66% (inactive)
8,COc1cc(CN2CCN(Cc3ccccc3)CC2)cc(I)c1O,-2.51% (inactive)
9,CN(CC#CC1CC2CCC1C2)C1CCCCC1 (stereo not drawn),-0.53% (inactive)
10,CSCCC(NC(=O)c1ccco1)C(=O)OCC(=O)Nc1ccc(C#N)c(Cl)c1 (stereo not drawn),4.56% (inactive)
11,C=CCN1C(=O)NC(=O)/C(=C/c2ccc(O)c(OC)c2)C1=O,-1.51% (inactive)
12,CCC(CC)N1CCN(Cc2ccc(F)cc2)CC1,70.5% (active)
13,CCOC(=O)C1C2NC(=S)N(c3ccc(F)cc3)C1(C)Oc1c(OCC)cccc12 (stereo not drawn),55.5% (active)
14,O=C(COc1ccccc1)N1CCN(Cc2cccc(Oc3ccccc3)c2)CC1,32.3% (inactive)
15,COc1ccccc1CCNCc1ccc(C)cc1,24.2% (inactive)
16,COc1cc(CN2CCN(C)CC2)ccc1O,41.2% (inactive)
17,Cc1nc2ccccc2c(=O)n1-c1cccc(Cl)c1,22.4% (inactive)
18,C=CCN1C(=O)/C(=C\c2cccn2-c2cccc([N+](=O)[O-])c2)C(=O)NC1=S,44.6% (inactive)
19,CS(=O)(=O)c1ccc(CC(=O)N2CCN(C(c3ccccc3)c3ccccc3)CC2)cc1,7.6% (inactive)
20,CCOC(=O)C1=C(N)OC2=C(C(=O)CCC2)C12C(=O)Nc1ccc(Br)cc12 (stereo not drawn),-1.67% (inactive)

row,Structure (SMILES),inhibition
1,O=C(CN1CCCC1)c1ccccc1Br,-5.43% (inactive)
2,COc1ccccc1N1CCN(Cc2cccc(O)c2)CC1,24.7% (inactive)
3,CC[C@@H](C)C(=O)O[C@H]1[C@H](O)[C@H]2[C@@H](CN3C[C@@H](C)CC[C@H]3[C@@]2(C)O)[C@@H]2C[C@]34O[C@]5(O)[C@@H](OC(=O)C(C)(O)C(C)O)CC[C@@]3(C)[C@@H]5[C@@H](OC(C)=O)[C@@H](OC(C)=O)[C@H]4[C@@]21O (stereo partly drawn),23.5% (inactive)
4,CC(C)(CNc1ccc([N+](=O)[O-])c2cccnc12)CNS(=O)(=O)c1ccc(Cl)cc1,0.37% (inactive)
5,N#CC1=C(N)Oc2c(c(=O)oc3ccccc23)C1c1ccc(OC(F)(F)F)cc1 (stereo not drawn),2.42% (inactive)
6,CCOC(=O)C1C2NC(=S)N(c3ccc(Cl)cc3)C1(C)Oc1ccccc12 (stereo not drawn),10.8% (inactive)
7,Cc1cc(C=O)c(C)n1Cc1ccco1,3.63% (inactive)
8,N#CC1=C(N)Oc2c(c(=O)oc3ccccc23)C1c1ccc([N+](=O)[O-])s1 (stereo not drawn),2.54% (inactive)
9,COC(NC(=O)c1ccco1)C(Cl)(Cl)Cl (stereo not drawn),17.3% (inactive)
10,CCOC(=O)C1=C(c2ccccc2)OC(N)=C(C#N)C12C(=O)Nc1ccc(Br)cc12 (stereo not drawn),2.49% (inactive)
11,COc1ccc(NC(=O)CN(C)CC(=O)Nc2ccc(C#N)c(Cl)c2)cc1,7.15% (inactive)
12,O=[N+]([O-])c1ccccc1C[N+]12CCC(CC1)C(O)C2 (stereo not drawn),8.77% (inactive)
13,COc1ccc(CN2CCN(c3ccc(C(C)=O)cc3)CC2)cc1,18.3% (inactive)
14,CC(C)CCn1c(=O)c(C(=O)Nc2nc3ccc(F)cc3s2)c(O)c2ccccc21,9.2% (inactive)
15,CCN1CCN(Cc2ccc(C(=O)OC)cc2)CC1,-13.2% (inactive)
16,CC1CCCC(C)N1C(=O)CN1C2CCC1CC(O)(c1ccccn1)C2 (stereo not drawn),54.9% (active)
17,COc1ccc(CN2CCN(C(C)C)CC2)cc1,57% (active)
18,Fc1ccccc1CN1CCN(Cc2ccccc2F)CC1,75.5% (active)
19,Cc1cc(/C=C2/C(=O)NC(=O)N(Cc3ccco3)C2=O)c(C)n1-c1ccc(C(=O)O)cc1,80.4% (active)
20,c1ccc(-c2ccnc3nc4ccccc4n23)cc1,7.67% (inactive)

row,Structure (SMILES),inhibition
1,N#Cc1ccc(NC(=O)COc2cc(F)ccc2[N+](=O)[O-])cc1Cl,10.7% (inactive)
2,O=C(CN1C2CCC1CC(O)(c1ccccn1)C2)N1c2ccccc2Sc2ccccc21 (stereo not drawn),44.9% (inactive)
3,Cc1ccc(C(O)(C(=O)NNc2cc(Cl)ccc2Cl)c2ccc(C)cc2)cc1,8.08% (inactive)
4,COc1ccc(Cl)cc1C(=O)C1CCCN(Cc2ncc[nH]2)C1 (stereo not drawn),7.6% (inactive)
5,COc1ccccc1N1C(=O)NC(=O)/C(=C\c2ccc(Cl)cc2Cl)C1=O,-0.45% (inactive)
6,Cc1cc(C=C2C(=O)NC(=S)NC2=O)c(C)n1-c1ccccc1C(F)(F)F,8.02% (inactive)
7,CSc1ccccc1NC(=O)CN(C)CC(=O)Nc1ccc(C#N)c(Cl)c1,82.2% (active)
8,O=C1NC(=S)NC(=O)C1=Cc1ccc(-c2ccccc2)o1,31.6% (inactive)
9,CCOC(=O)C1C2NC(=S)N(c3ccc(CC)cc3)C1(C)Oc1c(OC)cccc12 (stereo not drawn),39.5% (inactive)
10,COc1ccc(CN2CCN(C(C)C)CC2)c(OC)c1OC,68.1% (active)
11,CCC(C)N1CCN(Cc2cccc(OC)c2)CC1 (stereo not drawn),63.5% (active)
12,O=[N+]([O-])c1ccccc1CN1CCN(Cc2cccc(F)c2)CC1,51.4% (active)
13,CCOC(=O)C1C2NC(=S)NC1(C)Oc1cc(OC)ccc12 (stereo not drawn),13.6% (inactive)
14,CCCC1(CCC)C(=O)NC(=Nc2ccc(OC)cc2)NC1=O,-6.47% (inactive)
15,CC(C)CN(Cc1c(O)ccc2c(=O)c(-c3ccccc3)coc12)CC(C)C,-5.09% (inactive)
16,Cc1ccc(CN2CCN(C(=O)COc3cccc(C)c3)CC2)cc1,43.5% (inactive)
17,CC(Cc1ccccc1)NC(=O)/C=C/c1ccco1 (stereo not drawn),7.08% (inactive)
18,C(#CC1CC1)CN(C1CCCCC1)C1CCCCC1,83.7% (active)
